Rows were chosen to be rich in hits. Some 4.6% of all compounds tested hit in one or more screens of this group.
PfHsp90 set2 – reduces growth (ATP signal) of yeast expressing P. falciparum Hsp90. 310,000 compounds, 0.32% hits. AID 504621. inhibition, % at 9.4 µM. S. cerevisiae expressing PfHsp90, BacTiter-Glo ATP, 48 h; yeast lacking PDR1 and PDR3 efflux regulators;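 active = every replicate shows inhibition above about 80%, whatever the replicate mean, limit read from the data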;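 also: 0% = DMSO neutral controls and 100% = 20 µM radicicol positive controls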
V-ATPase pH – regulators of yeast V-ATPase proton transport | AID 504577 | 350,000 compounds, 0.37% hits | S. cerevisiae, pHLuorin cytosolic pH fluorescence | response, % at 10 µM; in the data active = response mostly above about 7.3%, no sharp cut-off; inactive = mostly below about 5.4%; also: actives read high
TIM10 inh – TIM10 yeast growth inhibition. S. cerevisiae TIM10 strain growth, BacTiter-Glo luminescence, 24 h. inhibition, % at 10 µM. 330,000 compounds, 1.4% hits. AID 463195;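 active = inhibition of 40% or more at the single tested concentration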;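 also: wild-type TIM10 isogenic control strain grown at permissive 25 °C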
tim23-1 inh – growth inhibitors of tim23-1 mutant yeast | S. cerevisiae tim23-1 growth, BacTiter-Glo luminescence, 24 h | inhibition, % at 20 µM | 330,000 compounds, 1.3% hits;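 active = growth inhibition of the mutant yeast at or above 50%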;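 also: temperature-sensitive mutant grown at 25 °C; plate controls were DMSO-treated mutant yeast for no effect and medium wells lacking yeast for full effect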
SKKanGAS inh – SKKanGAS growth inhibition; S. pyogenes SKKanGAS, kanamycin growth, BacTiter-Glo, 6 h; inhibition, % at 7.5 µM; 300,000 compounds, 1.3% hits; AID 1662;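 active = mean replicate score, as percent of positive control median, at least 50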;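 also: strain carries kanamycin resistance gene driven by streptokinase promoter and grows in 40 µg/ml kanamycin; loss of luminescence reflects streptokinase promoter inhibition or plain growth inhibition; 0% = median of DMSO wells and 100% = positive control at its reference dose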
tim10-1 inh – growth inhibitors of tim10-1 mutant yeast; S. cerevisiae tim10-1 ts strain growth, BacTiter-Glo, 24 h; inhibition, % at 20 µM; 330,000 compounds, 2.2% hits;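 active = inhibition of at least 40%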;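 also: mutant grown at 25 °C; 0% = DMSO wells with yeast and 100% = wells holding no yeast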
Starred values were filed as active, the others as inactive; / = no result shown.

SMILES	PfHsp90 set2	V-ATPase pH	TIM10 inh	tim23-1 inh	SKKanGAS inh	tim10-1 inh
CC(=O)Nc1ccc2c(c1)Cc1cc(N3C(=O)C=CC3=O)ccc1-2	116*	-3	/	/	/	/
O=S(=O)(Nc1ccc(O)c(Sc2nc3ccccc3s2)c1)c1cccc2ccccc12	8	-2	34	28	81*	4
Cn1c(-c2c(N)n(C3CCCC3)c3nc4ccccc4nc23)nc2ccccc21	/	-82	22	44	102*	-1
CC(C)C(C(=O)Nc1nccs1)c1ccc(Cl)cc1 (stereo not drawn)	-57	-1	-10	15	60*	-5
COc1ccccc1C(=O)Nc1ccc2c(c1)n(C)c(=O)n2C	12	1	0	12	-4	13
CC(C)C(OC(=O)c1nsc(Cl)c1Cl)C(=O)NCC1CCCO1 (stereo not drawn)	-19	1	0	4	10	13
NC(=S)N/N=C/c1ncc(C(F)(F)F)cc1Cl	14	1	1	8	9	21
O=C1NCCC/C1=N/Nc1ccc(F)cc1	/	/	-18	15	2	-3
COC(=O)[C@H]1[C@H](CCc2ccccc2)NC(=O)N(Cc2ccccc2)[C@@H]1C	16	0	/	/	73*	/
Cc1csc(CNc2ncnc3ccc(-c4cccc(Cl)c4)cc23)c1	122*	4	-7	38	/	0
O=[N+]([O-])c1cccc(N/N=C/c2cc([N+](=O)[O-])ccc2O)c1	-4	1	-18	-12	-4	-19
CCc1ccc(CNC(=O)CCC(=O)N2Cc3cccc(OC)c3Oc3ncccc32)cc1	17	0	12	15	-11	9
COc1cc(/C=C2\SC(=Nc3cccnc3)NC2=O)cc(OC)c1OC	/	-2	-13	3	50*	8
CCOc1ccccc1N1CCN(C(=O)c2cccc(-c3ccc(O)cc3)c2)CC1	104*	-6	18	10	11	1
CN(C)/C=N/c1sccc1C(N)=O	10	16*	-10	2	-3	15
CCOC(=O)C1=C(C)NC(C)=C(C(=O)OCC)C1c1ccc([N+](=O)[O-])s1	5	-2	9	11	51*	2
CCNC(=O)c1c(NC(=O)c2cc(-c3cc(C)ccc3O)n[nH]2)sc2c1CCCC2	4	2	2	14	82*	27
Fc1ccc2cc(-c3ccccc3F)ncc2c1	16	3	-4	24	/	16
C=CCn1c(=O)c(C(=O)NCc2ccccc2)c(O)c2ccccc21	-1	2	29	48	55*	-18
Cc1nnc(-c2cccc(Br)c2)c2cn(-c3ccc(Br)cc3)nc12	-17	3	30	-4	56*	20
COc1ccc(CN2CCN(C(=O)C3CCN(C(=O)Nc4ccccc4)CC3)CC2)cc1OC	/	-2	7	5	/	-7
COc1ccc(-c2csc(NCCn3c(C)nc4cc(C(F)(F)F)ccc43)n2)cc1	4	0	13	47	/	15
Cc1nnc(NC(=O)C2CCN(S(=O)(=O)c3ccc(F)c(Cl)c3)CC2)o1	15	-2	-7	-15	/	-4
CCn1c(=O)c([N+](=O)[O-])c(NCCc2ccccc2)c2ccccc21	-2	8.5*	10	2	9	-4
Cc1ccc2c(c1)=C(c1sc(N(C)c3ccc(O)cc3)nc1O)C(=O)N=2	-2	0	-24	-28	80*	-25
SMILES	PfHsp90 set2	V-ATPase pH	TIM10 inh	tim23-1 inh	SKKanGAS inh	tim10-1 inh
Cc1ccc(C)c(-c2csc(N)c2C(=O)OC(C)C)c1	5	3	-2	16	53*	17
CCCSc1ccc([C@@H]2[C@H]3C(=O)N(CC)C(=O)[C@H]3[C@]3(C(=O)OC)CCCCN23)cc1	/	-3	20	32	14	31
COCCCn1c(O)c(/C=C2\N=C(C#N)C(=Nc3ccc(C)cc3)O2)sc1=S	0	0	11	13	53*	9
O=C(COc1ccccc1)Nc1nnc(-c2ccc(Cl)cc2)o1	-37	0	11	25	44	19
Fc1cccc(Nc2ncnc3[nH]ncc23)c1	-17	-1	0	3	-4	20
CC[C@@H](C(=O)[C@@H](C)[C@@H](O)[C@H](C)CCc1ccc(C)c(O)c1C(=O)O)[C@H]1O[C@](CC)([C@H]2CC[C@](O)(CC)[C@H](C)O2)C[C@@H]1C	11	1	11	39	108*	22
COc1ccc(NS(=O)(=O)c2ccc3ccccc3c2)c2ncccc12	-93	4	12	5	94*	25
Cn1c(-c2c(N)n(CCc3ccccc3)c3nc4ccccc4nc23)nc2ccccc21	-10	-2	-13	6	104*	-29
Cc1csc2nc(CSc3nc4ccccc4o3)c(Br)n12	-20	-9	39	41	60*	33
CCN(CC)C(=O)C1=C(C)N(Cc2ccc(OC)cc2)C(=O)C(CC(=O)NC2CCCCC2)C1 (stereo not drawn)	/	0	/	/	/	/
Cc1ccc2nc(-c3ccc(NS(C)(=O)=O)cc3)cc(-c3ccccc3)c2c1	137*	1	29	35	26	39
CC(=O)Nc1ccc(NC(=O)C(C)OC(=O)c2cccc(S(=O)(=O)N3CCCCCC3)c2)cc1 (stereo not drawn)	36	15*	-2	13	-1	2
O=C(Cc1cccs1)NNC(=S)NC(=O)c1ccccc1	-1	-2	-14	-43	56*	19
O=C(NC(=S)NNC(=O)c1cccs1)c1ccc(Br)o1	5	0	6	-10	101*	16
O=C(Nc1ccc(NC(=O)c2ccc(Cl)cc2Cl)cc1)c1cccs1	1	1	-5	-25	-2	-37
Nc1nc(CN2CCN(c3ccccc3)CC2)nc(N2CCCc3ccccc32)n1	-13	0	24	29	88*	38
COc1ccc(-c2n[nH]c(C(F)(F)F)c2-c2cc3ccccc3o2)c(O)c1	73	-3	17	-127	99*	16
COc1cccc(C2NC(c3cccc(OC)c3O)C(C)C(=O)C2C)c1O (stereo not drawn)	-2	-4	-9	9	12	29
Cc1ccc(S(=O)(=O)NC(CC(C)C)C(=O)N2CCN(C/C=C/c3ccccc3)CC2)cc1 (stereo not drawn)	5	7	16	34	/	38
CSCCC(=O)Nc1nc(-c2ccccn2)cs1	/	-4	/	/	/	/
